Test results published in PubChem BioAssay.
Activity calls are given as the source filed them.

What was measured:
[1] = small-molecule microarray binders of probe aLefty2, primary screen, biochemical, biotinylated probe, 635/667 nm fluorescence (AID 1094); conditions: higher = more signal;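 also: score merges spot fluorescence near 667 nm with spot signal-to-noise ratio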
[2] = tested on: Noggin (protein binding on small-molecule microarray); assay: Noggin binders on small-molecule microarray, primary screen, biochemical, 635/667 nm fluorescence (AID 1095); conditions: 635 nm fluorescence, higher = more signal;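 also: score merges 667 nm feature fluorescence with signal to noise over triplicate slides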
[3] = target: Neurogenic locus notch homolog protein 3 (Homo sapiens) (UniProt Q9UM47); assay: NOTCH3 binders on small-molecule microarray, primary screen, biochemical, 635/667 nm fluorescence (AID 1096); conditions: NOTCH3 binding, 635 nm fluorescence, higher = more signal
[4] = small-molecule microarray binders of probe aEGFR, primary screen, biochemical, biotinylated probe, 635/667 nm fluorescence (AID 1097); conditions: higher = more signal;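 also: probe is a biotinylated anti-EGFR antibody binding compounds printed on slides; score combines fluorescence near 667 nm and signal to noise of each spot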
[5] = tested on: Plasmodium falciparum Sir2 (PF13_0152, Sir2A); assay: pfSir2 binders on small-molecule microarrays, primary screen, biochemical, small-molecule microarray, 635 nm fluorescence (AID 1098); conditions: small-molecule microarray binding, fluorescence 635 nm; higher = more signal;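 also: score merges spot fluorescence intensity with its signal-to-noise ratio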
[6] = small-molecule microarray binders of probe aDKK1, primary screen, biochemical, biotinylated probe, 635/667 nm fluorescence (AID 1099); conditions: higher = more signal;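 also: score merges 667nm spot fluorescence with signal to noise across triplicate slides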
[7] = small-molecule microarray binders of probe aCHRDL2, primary screen, biochemical, biotinylated probe, 635/667 nm fluorescence (AID 1100); conditions: higher = more signal
[8] = splicing luciferase reporter signal modulators, primary screen, spliceosome inhibition project, cell-based, HEK293, splice +/- reporter (AID 1101); conditions: luminescence, 24 h, higher = more signal, called active from +8 up or from −8 down;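 also: HEK293 cells carrying a splicing-competent luciferase reporter gene; test concentration not given here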
[9] = target: Fibroblast growth factor 10 (Homo sapiens) (UniProt O15520); assay: FGF10 binders on small-molecule microarrays, primary screen, biochemical, small-molecule microarray, 635 nm fluorescence (AID 1102); conditions: FGF10 binding, fluorescence 635 nm, higher = more signal
[10] = tested on: glycogen synthase kinase-3 (GSK3A per assay name; protocol says GSK3B); assay: GSK3 binders on small-molecule microarrays, primary screen, biochemical, small-molecule microarray, 635 nm fluorescence, GSK3A (AID 1103); conditions: small-molecule microarray binding, fluorescence 635 nm; higher = more signal; also: the record names both GSK3A and GSK3B
[11] = target: Epidermal growth factor receptor (Homo sapiens) (UniProt P00533); assay: EGFR binders on small-molecule microarrays, primary screen, biochemical, small-molecule microarray, 635 nm fluorescence (AID 1104); conditions: EGFR binding, higher = more signal;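 also: score merges 667 nm emission intensity with spot signal to noise over triplicate slides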
[12] = target: Follistatin-related protein 3 (Homo sapiens) (UniProt O95633); assay: FSTL3 binders on small-molecule microarrays, primary screen, biochemical, small-molecule microarray, 635 nm fluorescence (AID 1105); conditions: FSTL3 binding, higher = more signal;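 also: score merges emission near 667 nm and signal to noise per printed spot across three slides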
[13] = target: Dickkopf-related protein 1 (Homo sapiens) (UniProt O94907); assay: DKK1 binders on small-molecule microarrays, primary screen, biochemical, small-molecule microarray, 635 nm fluorescence scan (AID 1106); conditions: DKK1 binding, higher = more signal;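 also: score merges emission near 667 nm with signal to noise over three replicate slides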
[14] = tested on: Inhibin beta A chain (activin A); assay: INHBA (activin A) binders on microarrays, primary screen, biochemical, small-molecule microarray, 635 nm fluorescence scan (AID 1107); conditions: small-molecule microarray binding, higher = more signal;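 also: mouse activin A protein probed at 4.33 µg/mL on printed slides; score merges bound-protein fluorescence near 667 nm with spot signal-to-noise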
[15] = tested on: Human papillomavirus type 1a protein E7 (residues 44-93); assay: HPV1a E7 fragment binders on microarrays, primary screen, biochemical, small-molecule microarray, residues 44-93, 635 nm fluorescence (AID 1108); conditions: small-molecule microarray binding, fluorescence 635 nm; higher = more signal;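 also: E7 fragment applied at 1 µg/mL in TBST for 1 h at 4 C; score combines spot fluorescence with its signal to noise ratio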
[16] = modulators of HCV replicon luciferase signal, primary screen, HCV replication inhibitor project, Huh7 cells, luciferase reporter (AID 1109); conditions: 48 h, higher = more signal;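 also: huh7 hepatoma cells harbouring a luciferase neomycin HCV replicon reporter; luciferase luminescence as measure of HCV replicon replication; test concentration not given here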
[17] = target: Left-right determination factor 2 (Homo sapiens) (UniProt O00292); assay: LEFTY2 binders on small-molecule microarrays, primary screen, biochemical, small-molecule microarray, 635 nm fluorescence scan (AID 1110); conditions: LEFTY2 binding, higher = more signal
[18] = target: Calmodulin-1 (Homo sapiens) (UniProt P0DP23); assay: CALM1 binders on microarrays, EGTA buffer, profiling panel, biochemical, small-molecule microarray, Cy5-labelled CALM1 (AID 1111); conditions: Cy5-CALM1 binding fluorescence, higher = more signal;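 also: labelled calmodulin applied in Tris saline Tween buffer holding calcium plus EGTA and DTT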
[19] = target: Calmodulin-1 (Homo sapiens) (UniProt P0DP23); assay: calcium-bound CALM1 binders on microarrays, profiling panel, artefact control for SMM control-protein annotation, biochemical, small-molecule microarray, Cy5-labelled CALM1, plus calcium (AID 1112); conditions: Cy5-CALM1 binding fluorescence, higher = more signal;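 also: score merges spot fluorescence with signal to noise from triplicate slides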
[20] = small-molecule microarray binders of probe aWnt5a, primary screen, biochemical, biotinylated probe, 635/667 nm fluorescence (AID 1113); conditions: higher = more signal;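 also: score merges 667 nm fluorescence intensity with signal-to-noise per printed feature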

Dickkopf-related protein 1 (Homo sapiens), sequence (O94907 whole entry, looked up): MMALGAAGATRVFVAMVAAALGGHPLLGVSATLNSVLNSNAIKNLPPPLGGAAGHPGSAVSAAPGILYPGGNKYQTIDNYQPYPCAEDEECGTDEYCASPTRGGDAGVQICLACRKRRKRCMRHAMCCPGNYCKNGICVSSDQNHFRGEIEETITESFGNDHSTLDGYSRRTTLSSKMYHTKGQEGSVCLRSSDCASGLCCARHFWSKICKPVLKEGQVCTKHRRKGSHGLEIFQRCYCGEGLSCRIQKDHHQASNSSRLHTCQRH
Follistatin-related protein 3 (Homo sapiens), sequence (O95633 whole entry, looked up): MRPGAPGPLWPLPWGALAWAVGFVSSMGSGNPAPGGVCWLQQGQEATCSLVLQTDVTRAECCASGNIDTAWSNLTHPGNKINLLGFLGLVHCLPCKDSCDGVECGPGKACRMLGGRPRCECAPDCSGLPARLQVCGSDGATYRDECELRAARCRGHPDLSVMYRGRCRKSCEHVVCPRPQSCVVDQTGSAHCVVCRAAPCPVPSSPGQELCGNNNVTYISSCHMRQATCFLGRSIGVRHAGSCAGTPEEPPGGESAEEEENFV
Epidermal growth factor receptor (Homo sapiens), sequence (P00533 whole entry, looked up): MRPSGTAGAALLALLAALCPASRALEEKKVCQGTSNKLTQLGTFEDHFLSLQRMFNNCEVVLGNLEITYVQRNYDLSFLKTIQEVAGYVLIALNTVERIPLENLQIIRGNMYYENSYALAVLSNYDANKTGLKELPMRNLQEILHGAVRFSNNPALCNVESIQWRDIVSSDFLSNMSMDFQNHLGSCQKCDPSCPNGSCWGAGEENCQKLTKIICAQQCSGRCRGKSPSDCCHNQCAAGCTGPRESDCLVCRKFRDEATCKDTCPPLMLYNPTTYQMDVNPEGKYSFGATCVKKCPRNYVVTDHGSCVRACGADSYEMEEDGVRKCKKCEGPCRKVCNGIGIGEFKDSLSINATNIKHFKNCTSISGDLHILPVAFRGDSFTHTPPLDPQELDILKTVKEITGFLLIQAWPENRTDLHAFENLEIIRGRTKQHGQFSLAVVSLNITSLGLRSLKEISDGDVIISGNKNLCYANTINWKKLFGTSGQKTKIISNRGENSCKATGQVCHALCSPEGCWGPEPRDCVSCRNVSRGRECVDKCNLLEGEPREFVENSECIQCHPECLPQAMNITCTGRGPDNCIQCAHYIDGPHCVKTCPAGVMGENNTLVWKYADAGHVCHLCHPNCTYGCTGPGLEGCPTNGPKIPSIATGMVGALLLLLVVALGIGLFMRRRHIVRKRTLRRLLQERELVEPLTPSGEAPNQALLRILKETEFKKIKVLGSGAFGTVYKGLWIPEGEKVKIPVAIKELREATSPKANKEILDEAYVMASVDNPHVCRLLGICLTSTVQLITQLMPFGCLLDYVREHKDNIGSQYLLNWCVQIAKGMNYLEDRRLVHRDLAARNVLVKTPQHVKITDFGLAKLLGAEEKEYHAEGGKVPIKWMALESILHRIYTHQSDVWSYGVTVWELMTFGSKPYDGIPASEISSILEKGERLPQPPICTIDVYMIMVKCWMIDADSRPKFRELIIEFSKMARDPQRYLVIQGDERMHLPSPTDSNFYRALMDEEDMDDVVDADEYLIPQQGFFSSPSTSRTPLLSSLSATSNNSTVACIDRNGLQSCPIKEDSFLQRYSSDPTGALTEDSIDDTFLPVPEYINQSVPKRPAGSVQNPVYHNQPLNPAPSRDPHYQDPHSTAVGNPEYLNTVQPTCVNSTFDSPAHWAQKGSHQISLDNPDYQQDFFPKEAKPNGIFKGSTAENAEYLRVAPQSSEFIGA
Left-right determination factor 2 (Homo sapiens), sequence (O00292 whole entry, looked up): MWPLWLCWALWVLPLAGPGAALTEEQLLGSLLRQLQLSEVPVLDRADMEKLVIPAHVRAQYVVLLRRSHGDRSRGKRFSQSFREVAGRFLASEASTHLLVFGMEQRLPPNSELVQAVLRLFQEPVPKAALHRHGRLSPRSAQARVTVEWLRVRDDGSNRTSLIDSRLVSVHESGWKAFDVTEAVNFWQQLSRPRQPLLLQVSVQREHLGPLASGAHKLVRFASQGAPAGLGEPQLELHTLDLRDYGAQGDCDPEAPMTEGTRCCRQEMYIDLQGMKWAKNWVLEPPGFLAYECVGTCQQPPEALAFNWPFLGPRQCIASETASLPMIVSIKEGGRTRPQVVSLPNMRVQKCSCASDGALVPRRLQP
Fibroblast growth factor 10 (Homo sapiens), sequence (O15520 whole entry, looked up): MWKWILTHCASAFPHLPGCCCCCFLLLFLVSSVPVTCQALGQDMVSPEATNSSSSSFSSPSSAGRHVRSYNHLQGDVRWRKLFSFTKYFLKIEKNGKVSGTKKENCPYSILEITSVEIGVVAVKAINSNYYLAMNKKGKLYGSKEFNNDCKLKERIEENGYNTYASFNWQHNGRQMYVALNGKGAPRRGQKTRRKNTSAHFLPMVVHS
Neurogenic locus notch homolog protein 3 (Homo sapiens), sequence (Q9UM47 whole entry, looked up): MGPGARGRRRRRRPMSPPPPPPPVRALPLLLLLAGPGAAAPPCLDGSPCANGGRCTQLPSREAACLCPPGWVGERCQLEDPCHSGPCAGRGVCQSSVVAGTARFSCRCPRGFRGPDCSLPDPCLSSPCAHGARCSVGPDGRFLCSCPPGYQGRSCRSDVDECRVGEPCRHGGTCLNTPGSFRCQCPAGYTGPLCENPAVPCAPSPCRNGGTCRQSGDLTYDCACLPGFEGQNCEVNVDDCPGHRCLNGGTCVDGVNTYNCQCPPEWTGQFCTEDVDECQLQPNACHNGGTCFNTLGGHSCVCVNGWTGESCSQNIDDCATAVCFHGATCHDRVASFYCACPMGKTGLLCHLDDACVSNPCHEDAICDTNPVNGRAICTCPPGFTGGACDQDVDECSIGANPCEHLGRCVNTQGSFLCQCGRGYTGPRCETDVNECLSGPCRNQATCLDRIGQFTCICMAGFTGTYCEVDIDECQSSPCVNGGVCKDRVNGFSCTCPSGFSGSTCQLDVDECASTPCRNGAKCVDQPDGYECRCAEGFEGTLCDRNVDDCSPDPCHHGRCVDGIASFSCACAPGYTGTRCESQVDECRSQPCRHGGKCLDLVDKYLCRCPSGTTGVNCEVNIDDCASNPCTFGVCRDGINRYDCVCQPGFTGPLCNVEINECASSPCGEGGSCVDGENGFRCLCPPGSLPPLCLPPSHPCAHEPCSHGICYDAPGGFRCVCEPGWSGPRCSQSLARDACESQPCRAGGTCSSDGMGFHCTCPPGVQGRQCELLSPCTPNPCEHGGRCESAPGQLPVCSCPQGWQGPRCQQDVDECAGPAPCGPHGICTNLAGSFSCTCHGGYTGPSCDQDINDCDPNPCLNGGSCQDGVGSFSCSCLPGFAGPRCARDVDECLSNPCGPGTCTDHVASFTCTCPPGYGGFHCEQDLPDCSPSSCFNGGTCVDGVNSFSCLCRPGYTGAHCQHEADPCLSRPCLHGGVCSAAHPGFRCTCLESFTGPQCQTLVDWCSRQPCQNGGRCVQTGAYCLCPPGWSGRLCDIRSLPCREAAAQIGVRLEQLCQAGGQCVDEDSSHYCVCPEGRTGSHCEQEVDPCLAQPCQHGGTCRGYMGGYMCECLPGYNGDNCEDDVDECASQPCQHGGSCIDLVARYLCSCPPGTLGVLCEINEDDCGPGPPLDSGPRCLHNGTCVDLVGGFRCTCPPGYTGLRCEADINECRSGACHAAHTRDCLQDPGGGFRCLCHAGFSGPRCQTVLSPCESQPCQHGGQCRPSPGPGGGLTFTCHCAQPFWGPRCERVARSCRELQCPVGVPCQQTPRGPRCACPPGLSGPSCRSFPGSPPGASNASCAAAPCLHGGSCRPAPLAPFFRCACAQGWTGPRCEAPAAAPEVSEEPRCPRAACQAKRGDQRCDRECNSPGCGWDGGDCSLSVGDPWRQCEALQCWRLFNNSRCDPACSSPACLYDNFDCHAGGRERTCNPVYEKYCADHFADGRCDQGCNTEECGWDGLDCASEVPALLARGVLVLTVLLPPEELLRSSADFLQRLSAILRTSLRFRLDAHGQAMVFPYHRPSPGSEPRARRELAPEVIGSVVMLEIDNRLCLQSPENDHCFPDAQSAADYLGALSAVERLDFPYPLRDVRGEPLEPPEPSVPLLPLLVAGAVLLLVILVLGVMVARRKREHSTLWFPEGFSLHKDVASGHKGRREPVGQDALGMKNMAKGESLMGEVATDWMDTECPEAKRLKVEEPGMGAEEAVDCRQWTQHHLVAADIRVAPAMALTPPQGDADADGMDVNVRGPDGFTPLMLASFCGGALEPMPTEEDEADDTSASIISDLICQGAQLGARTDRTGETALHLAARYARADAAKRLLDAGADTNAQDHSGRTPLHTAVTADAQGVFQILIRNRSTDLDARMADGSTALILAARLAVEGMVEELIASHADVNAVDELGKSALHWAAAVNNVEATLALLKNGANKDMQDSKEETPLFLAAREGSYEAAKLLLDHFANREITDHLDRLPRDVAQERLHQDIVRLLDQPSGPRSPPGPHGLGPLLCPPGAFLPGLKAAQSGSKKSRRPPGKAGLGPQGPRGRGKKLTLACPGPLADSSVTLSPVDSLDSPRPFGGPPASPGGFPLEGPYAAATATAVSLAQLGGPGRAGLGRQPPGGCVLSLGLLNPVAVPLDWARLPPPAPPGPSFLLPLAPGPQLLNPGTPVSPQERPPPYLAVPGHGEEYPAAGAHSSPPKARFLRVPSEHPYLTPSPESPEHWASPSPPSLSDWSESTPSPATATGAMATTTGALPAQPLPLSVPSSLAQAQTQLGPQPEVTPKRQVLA

| Compound | composite z-score [1] | composite z-score [2] | composite z-score [3] | composite z-score [4] | composite z-score [5] | composite z-score [6] | composite z-score [7] | z-score [8] | composite z-score [9] | composite z-score [10] | composite z-score [11] | composite z-score [12] | composite z-score [13] | composite z-score [14] | composite z-score [15] | z-score [16] | composite z-score [17] | composite z-score [18] | composite z-score [19] | composite z-score [20] |
| --- | --- | --- | --- | --- | --- | --- | --- | --- | --- | --- | --- | --- | --- | --- | --- | --- | --- | --- | --- | --- |
| O=C(O)[C@H]1C[C@H]2C(=O)N[C@@H](Cc3ccccc3)C(=O)N2[C@H]1c1ccc(O)cc1 | -0.0572 | 0.108 | 0.321 | 0.064 | 1.56 | 0.844 | 0.913 | -0.282 (inactive) | -0.349 | 0.661 | -0.502 | -0.192 | -0.0944 | 0.945 | -0.067 | -0.262 | -0.307 | -0.195 | 0.504 | -0.0678 |
| O=C1O[C@H](c2ccccc2)[C@H](c2ccccc2)N2[C@H]1[C@@H](C(=O)Nc1nc3ccccc3s1)[C@]1(C(=O)Nc3ccc(C#CCCO)cc31)[C@H]2c1ccccc1OCCO | 0.0459 | 0.244 | 0.912 | 0.0381 | 1.35 | 0.676 | 0.784 | -0.0121 (inactive) | 0.545 | 1.31 | 0.289 | 0.892 | 0.328 | 0.793 | 0.793 | -1.79 | 0.537 | 1.74 | 0.439 | 0.0849 |
| C=CCC(OC(C)=O)[C@@H]1[C@@H](N(Cc2cccc3ccccc23)C(=O)Cc2ccc(OC)cc2)c2cc(OCCCO)ccc2N1C(=O)Cc1ccc(OC)cc1 (stereo not given in full) | -0.0691 | -0.318 | -0.89 | -0.166 | -0.247 | 0.199 | 0.373 | -0.768 (inactive) | -0.0161 | -0.45 | 0.015 | -0.134 | 0.0484 | 1.21 | -0.05 | 0.217 | 0.119 | -0.294 | 0.14 | -0.014 |
| C=CCNC(=O)[C@H]1[C@@H]2C(=O)O[C@@H](c3ccccc3)[C@@H](c3ccccc3)N2[C@@H](c2ccccc2OCCO)[C@]12C(=O)N(C(=O)OCCOC)c1ccc(C#CCCO)cc12 | 0.994 | 1.59 | 1.12 | 0.596 | 0.745 | 1.73 | 0.981 | -0.485 (inactive) | 1.35 | 1.2 | 0.843 | 1.24 | 0.983 | 1.01 | 0.188 | -2.5 | 1.06 | 1.78 | 1.08 | 0.0722 |
| C=C(/C(=C/C[C@H](OC(=O)c1ccncc1)c1cccc(OCCO)c1)c1cc(C(=O)OC)ccc1OC)C(C)C | -0.192 | 0.126 | 0.436 | -0.112 | 0.903 | 0.235 | 0.569 | -1.63 (inactive) | 0.493 | -0.129 | -0.763 | -0.127 | -0.227 | 0.639 | 0.0251 | -1.86 | -0.107 | -0.193 | -0.808 | -0.169 |
| CCOC(=O)C[C@H]1[C@H](OC(=O)Cc2ccc3c(c2)OCO3)[C@@H](NC(=O)c2ccc3ccccc3c2)c2cc(OCCCO)ccc2N1C(=O)c1ccc2ccccc2n1 | -0.0865 | 0.235 | 0.808 | 0.0343 | 0.114 | -0.0522 | -0.0322 | -3.47 (inactive) | 0.18 | 0.0646 | 0.118 | 0.161 | 0.121 | 0.0739 | -0.13 | -1.43 | 0.0822 | 1.05 | 0.691 | -0.124 |
| CO[C@H]1O[C@H](CO)[C@@H](OC(=O)Nc2ccccc2)[C@H](OC(=O)Nc2ccc3c(c2)OCO3)[C@H]1OC(=O)Nc1ccc2c(c1)OCO2 | 0.0789 | 0.128 | 1.06 | -0.0527 | 1.59 | 0.666 | 0.757 | -0.618 (inactive) | 0.729 | 0.741 | -0.242 | 0.292 | 0.0894 | 0.798 | 0.538 | -1.04 | 0.452 | 1.65 | -0.617 | 0.0973 |
| [N-]=[N+]=NCc1ccccc1C[C@]1(C(=O)NCc2ccccc2)N=C(c2ccc(OCCCO)cc2)O[C@H]1c1ccccc1 | 0.52 | -0.577 | 0.224 | 0.1 | 1.01 | 1.51 | 1.28 | 0.359 (inactive) | 0.19 | -0.516 | -0.864 | -0.565 | -1.03 | 0.928 | 0.508 | -1.95 | -0.941 | 1.82 | 1.36 | 0.108 |
| CCCCC(=C=CC[C@@H](O)c1ccc(OCCO)cc1)C[C@@H](O)c1cc(Cl)cc(Cl)c1O | -0.057 | 0.988 | -0.174 | 0.24 | 0.157 | 0.279 | 0.577 | -2 (inactive) | 0.697 | -0.167 | -0.723 | -0.0492 | -0.344 | 0.588 | -0.258 | -1.99 | -0.0836 | 0.863 | 0.83 | -0.124 |
| CN1C=C(C(=O)OCCS(C)(=O)=O)C(C(=O)OCCS(C)(=O)=O)=CC(CCCO)=CC1c1cccs1 (stereo not given) | 0.022 | 0.774 | 0.774 | -0.0659 | -0.122 | -0.18 | -0.707 | -0.601 (inactive) | 0.395 | 0.891 | 0.56 | 0.663 | 0.537 | -0.558 | 0.358 | -0.911 | 0.716 | -0.524 | -0.676 | -0.0161 |
| CO[C@H]1O[C@H](CO)[C@@H](OC(=O)Nc2ccccc2)[C@H](OC(=O)Nc2ccccc2-c2ccccc2)[C@H]1OC(=O)Nc1ccccc1-c1ccccc1 | -0.0699 | 0.764 | 0.965 | -0.0978 | 1.79 | 0.834 | 0.91 | -2.83 (inactive) | 0.626 | 1.31 | -0.165 | 0.824 | 0.482 | 0.0315 | 1.36 | -3.9 | 0.152 | 2.18 | 0.438 | -0.0735 |
| CC(C)CNC(=O)[C@@H]1c2ccccc2C(=O)N(Cc2ccc(OC(F)(F)F)cc2)[C@H]1c1ccc(CO)cc1 | -0.0329 | 1.3 | 1.04 | 0.0378 | 1.46 | 0.799 | 0.922 | -0.787 (inactive) | 0.64 | 1.28 | 0.346 | 1.26 | 0.407 | 0.254 | -0.491 | -0.913 | 0.569 | 0.986 | -0.614 | 0.0519 |
